Compounds with a hit are over-represented: about 2.5% of the library has one in this group of screens.
OvCa metastasis – Primary qHTS assay for Inhibitors of ovarian cancer metastasis using an organotypic tumor microenvironment (TME) model; SKOV3ip1-GFP adhesion/invasion on 3D omental model, fluorescence; Potency, µM (titrated, usually from 45.8 µM), most hits filed as inhibitors; 0.1% of 46,000 active; AID 1963576, 2024; also: nearly all actives have a fitted effect of over 65% in size
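qHTS, 4-pt dose (0.36-46 umol/L); SKOV3ip1-GFP, 1,200 cells/well, no FBS; primary omental fibroblast/mesothelial co-culture 48 h pre-grown; 2 h RT + 16 h 37 C; PBS wash, 4% PFA; GFP count 488/509 nm.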
HTT promoter inh – Primary qHTS for Identification of Small Molecule Inhibitors of Huntingtin Promoter Activity | HEK293 HTT promoter firefly luciferase reporter, 24 h | Potency, µM (doses to about 57.5 µM), most hits filed as inhibitors | 0.93% of 48,000 active; also: nearly all actives have a fitted effect of over 50% in size
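Luminescence was read after Dual-Glo reagent and a 10 min room-temperature incubation. Values were normalized to vehicle (0% activity) and zero RLU (-100% activity). Reporter HEK293 cells had been exposed to compounds (up to 57.5 uM final) for 24 h.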
TSG101-PTAP inh – qHTS Validation Assay for Inhibitors of HIV-1 Budding by Blocking the Interaction of PTAP/TSG101: Sytravon Library Screen; Potency, µM (titrated, usually from 115 µM), usual class: inhibitors; Tumor susceptibility gene 101 protein (Homo sapiens), Q99816; Fluorescence polarization, FITC-PTAP peptide/Tsg101, 20 min; 44,000 tested, under 10 active
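Fluorescence polarization: Tsg101 binding domain (10 uM final) in 10 mM HEPES pH 7.5, 0.15 M NaCl, 0.01% Tween 20, 3 mM EDTA, 0.1 mM TCEP; compounds pinned; FITC-PTAP peptide 50 nM final; 20 min, r.t.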
HTT-AS act – Primary qHTS for Identification of Small Molecule Activators of Huntingtin-Antisense Promoter Activity | HEK293 HTT-AS promoter firefly luciferase reporter, 24 h; response scale: percent change from vehicle, -100% = no light | Potency, µM (doses to about 57.5 µM), usual class: activators | 0.24% of 48,000 active | AID 1508624, 2021; also: nearly all actives have a fitted effect of over 55% in size
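Firefly luciferase readout (Dual-Glo, 10 min RT) after 24 h, 37 °C compound exposure (final up to 57.5 uM) of HEK293 reporter cells cultured 24 h beforehand; PTC124 at 50 uM final as control inhibitor; activity scaled vehicle 0%, zero RLU -100%.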
NTMT1 inhibitor – Primary qHTS for Inhibitors of N-terminal methyltransferase 1 (NTMT1): MTaseGlo Assay; N-terminal Xaa-Pro-Lys N-methyltransferase 1 (Homo sapiens), Q9BV86; NTMT1 MTase-Glo SAH luminescence, purified enzyme; Potency, µM (highest dose often 114 µM), usual class: inhibitors; 2.5% of 59,000 active; AID 1645870, 2021; also: nearly all actives have a fitted effect of over 65% in size
Target sequence (Q9BV86 whole entry, looked up): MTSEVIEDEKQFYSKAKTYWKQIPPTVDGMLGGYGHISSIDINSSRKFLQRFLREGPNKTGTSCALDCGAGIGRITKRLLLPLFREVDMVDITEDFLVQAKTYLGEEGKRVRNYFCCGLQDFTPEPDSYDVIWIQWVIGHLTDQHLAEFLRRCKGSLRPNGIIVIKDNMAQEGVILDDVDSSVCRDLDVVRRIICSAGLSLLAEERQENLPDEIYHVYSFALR
GALK inh – qHTS Assay for Inhibitors of Human Galactokinase (GALK): NCGC Sytravon Library Screen; P51570; recombinant GALK, Kinase-Glo ATP luminescence, 1 h; Potency, µM (highest dose often 57.5 µM), actives largely listed as inhibitors; 44,000 tested, under 10 active
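Luminescent ATP-depletion readout (Kinase-Glo Plus) after 1 h room-temperature incubation of human GALK (5 nM) with galactose 100 µM and ATP 35 µM, pH 8.0 HEPES/Mg2+ buffer; compounds tested in qHTS format.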
DYRK1A inh – Assay for Inhibitors of Dual-Specificity Tyrosine-(Y)-Phosphorylation Regulated Kinase 1A (Kinase-Glo assay); Potency, µM (top dose mostly 76.9 µM), actives largely listed as inhibitors; shares compounds with NTMT1 inhibitor; recombinant DYRK1A, Kinase-Glo ATP depletion luminescence; 80% of 100 active
CLK4 KinaseGlo – Confirmation Assay for Inhibitors of CDC-like Kinase 4 (Kinase-Glo Assay): SAR round 2; recombinant Clk4, Kinase-Glo ATP luminescence, 4.5 h; 90% of 90 active; Potency, µM (top dose mostly 76.9 µM), usual class: inhibitors; shares compounds with NTMT1 inhibitor
USP2a K63 – Confirmation Assay for Inhibitors of Ubiquitin-specific Protease USP2a Using CHOP2 as the Reporter: K633; Potency, µM (series often up to 57.5 µM), usual class: inhibitors; shares compounds with NTMT1 inhibitor; USP2 cleavage of DiUb K63-3IQF, fluorescence kinetic; 80% of 30 active
Casp6 counter – qHTS for Inhibitors of Ubiquitin-specific Protease USP2a Using CHOP2 as the Reporter: Caspase 6 Assay; Caspase 6 enzyme, Caspase-Glo 6 luminescence; shares compounds with NTMT1 inhibitor; 30 tested, under 10 active; activity change, negative = inhibition, % at 46.1 µM
Target sequence (P55212 whole entry, looked up): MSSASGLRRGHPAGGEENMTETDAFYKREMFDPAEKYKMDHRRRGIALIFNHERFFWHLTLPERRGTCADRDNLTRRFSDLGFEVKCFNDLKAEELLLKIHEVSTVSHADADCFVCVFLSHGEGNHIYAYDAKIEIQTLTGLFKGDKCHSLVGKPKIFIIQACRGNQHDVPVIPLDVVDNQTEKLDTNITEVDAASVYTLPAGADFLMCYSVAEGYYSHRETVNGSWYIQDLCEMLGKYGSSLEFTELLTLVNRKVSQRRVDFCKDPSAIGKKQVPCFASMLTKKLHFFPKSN
NNMT inh – Counterscreen qHTS for Inhibitors of N-terminal methyltransferase 1 (NTMT1): NNMT MTaseGlo assay. Potency, µM (top dose mostly 57.1 µM), usual class: inhibitors. 10% of 120 active. shares compounds with NTMT1 inhibitor. NNMT MTase-Glo luminescence, SAH detection
A number is an active result; ! = not active in a repeat; [ ] = remark or other dose. Calls follow the shape of the dose curve; as a rule, active = well fitted curve in the direction sought with a large enough effect; inconclusive = small, poorly fitted or top-dose-only effect, or another doubt; inactive = no such curve, though single readings can be large; an effect the other way counts as inactive or inconclusive.

Screening C=CC(=O)N1CC/C(=C\c2ccc(F)c([N+](=O)[O-])c2)C(=O)/C(=C/c2ccc(F)c([N+](=O)[O-])c2)C1 returned NTMT1 inhibitor inactive.
Screening NC(=NCCCCCCN=C(N)/N=C(\N)Nc1ccc(Cl)cc1)/N=C(\N)Nc1ccc(Cl)cc1 returned HTT promoter inh inconclusive, HTT-AS act inactive, NTMT1 inhibitor 25.1µM! and NNMT inh inconclusive.
For CC1(C(=O)O)CCC2(C)CCC3(C)C(=CC(=O)C4C5(C)CCC(OC6OC(C(=O)O)C(O)C(O)C6OC6OC(C(=O)O)C(O)C(O)C6O)C(C)(C)C5CCC43C)C2C1 (configuration not stated) the results were NTMT1 inhibitor inactive.
Cc1cccc(CNc2ncnc3ccc(-c4ccoc4)cc23)c1 was read as NTMT1 inhibitor inactive.
Screening COc1cccc(-c2cc(C(F)(F)F)n3nc(-c4ccc(C)cc4)cc3n2)c1 returned OvCa metastasis inactive, HTT promoter inh inactive, TSG101-PTAP inh inactive, HTT-AS act inactive, NTMT1 inhibitor inactive and GALK inh inactive.
For CCOC(=O)C1CCC(C(=O)Nc2ccc([S+](=O)([O-])Nc3nccs3)cc2)CC1 (configuration not stated) the results were NTMT1 inhibitor inactive.
`CC[C@]12C=CCN3CC[C@@]4(c5cc([C@@]6(C(=O)OC)C[C@H]7C[C@@H](C(C)(F)F)CN(Cc8c6[nH]c6ccccc86)C7)c(OC)cc5N(C)[C@H]4[C@@](O)(C(=O)OC)[C@@H]1OC(C)=O)[C@@H]32` gave NTMT1 inhibitor inactive[12.6 µM].
Cc1ccc(N2CCN(C(=O)c3ccc4c(Cl)c5c(nc4c3)CCCC5)CC2)c(C)c1 was read as OvCa metastasis inactive, HTT promoter inh inactive, TSG101-PTAP inh inactive, HTT-AS act inactive, NTMT1 inhibitor inactive and GALK inh inactive.
For CN(C)C(=O)Nc1cc(-c2ccccc2)ccc1N(C)C the results were NTMT1 inhibitor inactive and NNMT inh inactive.
`CCc1ccc2nc(Nc3cc(Cc4ccccc4)nc(NC4CCC(O)CC4)n3)sc2c1` (configuration not stated) gave NTMT1 inhibitor inactive.
Screening COc1cc(CCc2ccc(OCC=C(C)C)cc2)cc(OC)c1OC returned NTMT1 inhibitor inactive and NNMT inh inactive.
c1c[nH]c(CNc2ncnc3ccc(-c4ccoc4)cc23)n1 was read as NTMT1 inhibitor inactive and DYRK1A inh 9.2µM.
For CC(=O)Nc1ccc(S(=O)(=O)Nc2nccs2)cc1 the results were NTMT1 inhibitor inactive, USP2a K63 inactive and Casp6 counter inactive.
Screening Cc1ccc(CNc2ncnc3ccc(-c4ccoc4C)cc23)o1 returned NTMT1 inhibitor inconclusive and DYRK1A inh 4.6µM.
Screening O=C(Nc1ccc(S(=O)(=O)Nc2nccs2)cc1)c1cc(-c2ccccc2)nc2ccccc12 returned NTMT1 inhibitor inactive, USP2a K63 1.72µM and Casp6 counter inactive.
Screening OCCCNc1cc(-c2ccnc(Nc3cccc(Cl)c3)n2)ccn1 returned OvCa metastasis inconclusive, HTT promoter inh inconclusive, HTT-AS act inactive, NTMT1 inhibitor 4.5µM and NNMT inh 25µM.
Screening Cc1nc(C(C)N(C)c2ncnc3ccc(-c4ccc5c(c4)OCO5)cc23)cs1 (configuration not stated) returned NTMT1 inhibitor inactive and CLK4 KinaseGlo 29.2µM.
